Assay outcomes: PubChem, Buhrlage Lab, Dana-Farber Cancer Institute and Novartis Institutes for BioMedical Research (Cambridge, Mass)
Only some compounds are listed: those with a hit (about 11% of all), similar ones and a draw of the others.
USP28 block: blocks human USP28 ubiquitin-rhodamine cleavage; purified USP28, Ub-rhodamine cleavage fluorescence, 30 min; AID 1645857; 3% of 47,000 active; inhibition, % at 25 µM
OTUD3 inh: human OTUD3 deubiquitinase inhibition | Q5T2D3 | purified OTUD3, Ub-rhodamine fluorescence, 2 h | inhibition, % at 25 µM | 0.7% of 47,000 active | AID 1645858
USP17 inh: human USP17-like deubiquitinase inhibition | purified USP17, Ub-rhodamine cleavage fluorescence, 3 h | inhibition, % at 50 µM | 6.5% of 47,000 active
USP30 block: blocks human USP30 ubiquitin-rhodamine cleavage; purified USP30, Ub-rhodamine cleavage fluorescence; inhibition, % at 25 µM; 5.3% of 47,000 active; AID 1645860
Target sequence (Q70CQ3 whole entry, looked up): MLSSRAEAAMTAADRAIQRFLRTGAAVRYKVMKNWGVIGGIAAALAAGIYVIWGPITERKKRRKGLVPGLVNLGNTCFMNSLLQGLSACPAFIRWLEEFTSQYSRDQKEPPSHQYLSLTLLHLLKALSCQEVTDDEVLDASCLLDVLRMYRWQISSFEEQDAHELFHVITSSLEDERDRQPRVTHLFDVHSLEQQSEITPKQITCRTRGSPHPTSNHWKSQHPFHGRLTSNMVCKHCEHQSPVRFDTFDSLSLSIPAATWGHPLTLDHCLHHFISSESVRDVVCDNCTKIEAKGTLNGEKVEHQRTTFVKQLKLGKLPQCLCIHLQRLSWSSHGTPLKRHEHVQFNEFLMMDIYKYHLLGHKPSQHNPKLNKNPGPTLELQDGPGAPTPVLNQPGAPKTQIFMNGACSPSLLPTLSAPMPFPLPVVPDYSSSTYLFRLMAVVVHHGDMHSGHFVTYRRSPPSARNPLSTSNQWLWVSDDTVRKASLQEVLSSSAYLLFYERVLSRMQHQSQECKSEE
An asterisk follows results filed as active. Rule as the data show it: active = inhibition above about 30%; inactive = the rest.

Results for CCc1nc(SCC(=O)N2CCCc3ccccc32)c2oc3ccccc3c2n1 ?
USP28 block: 3.3; OTUD3 inh: -1.7; USP17 inh: 40.3*; USP30 block: -1.0

How did CCOc1ccc([C@@H]2c3c(C)nn(-c4ccccc4)c3NC(=O)[C@H]2NC(=O)c2cccc(C)c2)cc1 do in these assays?
USP28 block: 14.9; OTUD3 inh: 4.9; USP17 inh: 7.8; USP30 block: 3.2

Results for Cc1ccccc1C(=O)Nc1ccc(Cc2ccc(NC(=O)c3ccccc3C)c(O)c2)cc1O ?
USP28 block: 15.0; OTUD3 inh: -10.8; USP17 inh: 55.4*; USP30 block: -158.0

How did c1ccc2ncc(CN3CCC[C@H]3c3nc(-c4ccc(-n5ccnc5)nc4)no3)cc2c1 do in these assays?
USP28 block: -11.4; OTUD3 inh: -6.7; USP17 inh: 40.6*; USP30 block: -18.7

How did O=C(CSc1ncnc2c1oc1ccccc12)Nc1ccc2c(c1)OCCO2 do in these assays?
USP28 block: -1.3; OTUD3 inh: 1.1; USP17 inh: 65.0*; USP30 block: -15.7

Results for Cc1cc(NC(=O)c2cc(-c3ccccn3)n[nH]2)ccc1Br ?
USP28 block: -8.3; OTUD3 inh: -6.6; USP17 inh: -12.9; USP30 block: -13.3

What do the screens show for `CC(=O)c1ccc(OCc2csc(-c3ccc(F)cc3)n2)cc1`?
USP28 block: 30.4*; OTUD3 inh: 18.1; USP17 inh: 43.5*; USP30 block: 37.4*

Results for O=C(Nc1nccn(-c2cccc(F)c2)c1=O)c1ccccn1 ?
USP28 block: 71.7*; OTUD3 inh: 13.9; USP17 inh: 49.0*; USP30 block: 90.8*

Results for CN1CCN(C2=NCCN2S(=O)(=O)c2ccc(Cl)cc2)CC1 ?
USP28 block: 2.2; OTUD3 inh: 1.2; USP17 inh: -2.3; USP30 block: 0.6

How did CCCCCn1c(SCC(=O)CC(=O)OCC)nc2cc(C(=O)NCc3ccco3)ccc2c1=O do in these assays?
USP28 block: -26.6; OTUD3 inh: -5.6; USP17 inh: 34.2*; USP30 block: -100.7

Results for CC(=O)c1cccc(NC(=O)c2ccc3c(c2)C2C4CCC(C4)C2C(c2ccccc2)N3)c1 (centres undefined) ?
USP28 block: 22.4; OTUD3 inh: 6.3; USP17 inh: 15.2; USP30 block: 23.4

How did Cc1cccc(C)c1Nc1nc(CN2CCOCC2)nc2sc3c(c12)CCCC3 do in these assays?
USP28 block: 0.9; OTUD3 inh: 7.1; USP17 inh: 4.1; USP30 block: 0.3

How did CN(Cc1ccccc1F)C(=O)c1ccc(-c2ccccc2F)o1 do in these assays?
USP28 block: 18.4; OTUD3 inh: 5.6; USP30 block: -0.4

What do the screens show for `COc1ccc(-c2cc(C(=O)N3CCCC3c3cc(C(C)C)on3)on2)cc1` (centres undefined)?
USP28 block: 15.1; OTUD3 inh: 21.2; USP17 inh: 19.5; USP30 block: 29.9

Results for Cc1cc(=O)[nH]c(C2CN(C(=O)c3ccc4c(c3)CCCC4)CCO2)n1 (centres undefined) ?
USP28 block: -3.5; OTUD3 inh: -2.5; USP17 inh: 0.1; USP30 block: 0.2

Results for O=C1CC(c2ccco2)Cc2nc(N3CCc4ccccc43)ncc21 (centres undefined) ?
USP28 block: 22.1; OTUD3 inh: 29.9; USP17 inh: 36.5*; USP30 block: -8.1

What do the screens show for `O=C(Cn1cnc2sc(-c3ccccc3)cc2c1=O)N(Cc1ccccc1F)C1CC1`?
USP28 block: 30.7*; OTUD3 inh: 7.7; USP17 inh: 34.4*; USP30 block: 35.1*

Results for Cc1nc(-c2cnccn2)n(CC(=O)Nc2cccc(C#N)c2)c(=O)c1C ?
USP28 block: 0.0; OTUD3 inh: -3.4; USP17 inh: -1.0; USP30 block: 2.7

How did COc1ccccc1NC(=O)N1CCC2(CC1)Nc1ccccc1-n1cccc12 do in these assays?
USP28 block: 1.6; OTUD3 inh: -2.1; USP17 inh: -12.2; USP30 block: -15.7

Results for O=C(OC(C(=O)Nc1cccc(C(F)(F)F)c1)c1ccccc1)C1CCN(C(=O)c2ccc(Cl)cc2)CC1 (centres undefined) ?
USP28 block: 5.9; OTUD3 inh: 1.5; USP17 inh: 6.0; USP30 block: 2.5

How did Cc1ccc2c(C)nc(Nc3ncc4c(n3)CC(c3ccco3)CC4=O)nc2c1 (centres undefined) do in these assays?
USP28 block: 28.8; OTUD3 inh: 25.2; USP17 inh: 58.9*; USP30 block: 38.2*

What do the screens show for `O=[N+]([O-])c1ccccc1C(c1c[nH]c2ccccc12)c1c[nH]c2ccccc12`?
USP28 block: 10.4; OTUD3 inh: -2.8; USP17 inh: 53.8*; USP30 block: -39.5

What do the screens show for `O=C1NC2(CCC(=O)N(CC(=O)N3CCN(C4CCCC4)CC3)CC2)Nc2ccccc21` (centres undefined)?
USP28 block: 5.9; OTUD3 inh: 4.8; USP17 inh: 13.3; USP30 block: 26.3

Results for CCOCCCNC(=O)c1cc2c(=O)n3cccc(C)c3nc2n1Cc1ccccc1 ?
USP28 block: 13.3; OTUD3 inh: 12.8; USP17 inh: 40.6*; USP30 block: 44.0*
